The values below come from PubChem BioAssay (NCI).

Values joined by “and” are separate entries in the source; they are usually repeats but may differ in a detail not shown here. Equal values may be shown once. This is part of a sample that, as a whole, favours compounds with a hit. Of some 83,000 tested, about 20% had one in any assay.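 Treatment: one concentration, 48 hours, 96-well format. Scoring: percent growth, with anything below 10 considered active.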 A number with no mark means an inactive call. Active and inactive are the calls of the source.

For this assay, the system named is M14 melanoma. Description: NCI-60 one-dose screen, 48 h (100 = growth as untreated, 0 = no growth, -100 = all killed). Particulars: 10 µM unless noted.
For `C[n+]1c(/C=C/c2ccc([N+](=O)[O-])cc2)ccc2ccccc21`, the growth was 101%.
In the case of `c1ccc2c(c1)Nc1cc3ccccc3cc1N2` it was 23.9%; in that of `NC(N)=N/N=C/c1ccc([N+](=O)[O-])o1`, 99.1%; in that of `Cc1ccnc(NC(c2ccccc2)c2ccc3cccnc3c2O)c1` (configuration not stated), 36.8%.
`CC1SC(=S)N(c2ccc(Cl)cc2)C1=O` (configuration not stated): the growth is 111% and 105%.
In the case of `CCN1/C(=C\c2cc[n+](CC)c3ccccc23)C=Cc2ccccc21` it was 10.5%; in that of `Cc1ccc(C(=Nc2ccccc2)N=P(c2ccccc2)(c2ccccc2)c2ccccc2)cc1`, -79% (active); in that of `CC(C)(C)c1ccc(O)c(C2CCCCC2)c1`, 122%.
In the case of `Cc1ccc(NS(=O)(=O)c2ccc(C)cc2)cc1` it was 98% and 99.2%; in that of `O=C(O)C1C2CC3C(OC(=O)C31)C2Br` (configuration not stated), 96.7% and 98.3%.
For the compound `C=CCOc1ccc(N=NC(C#N)C#N)cc1`, the growth is 66.4%.
In the case of `CN(C)c1ccc(C(=C2C=CC(=[N+](C)C)C=C2)c2ccc(N(C)C)cc2)cc1` (tested in a mixture with another compound) it was -63.2% (active); in that of `O=C(/C=C\c1cc(Br)ccc1O)/C=C/c1cc(Br)ccc1O`, -51.7% (active).
In the case of `CC(C)c1ccc2nc3ccc(C(=O)NCCN4CCN(c5ccccc5)CC4)cn3c(=O)c2c1` it was 63.8%.
In the case of `CC1(C)CC([P+](c2ccccc2)(c2ccccc2)c2ccccc2)=NN1` it was 71.9%; in that of `Cc1c2ccccc2c(C)c2c1ccc1ccccc12`, 86.8%.
Regarding `CC1=CC(O)C2CC1C2(C)C` (configuration not stated), the growth was 97.3% and 109%.
Consider `NC1=CC(=O)c2ccccc2C1=O`, for which the growth was 83%.
In the case of `CCN(CC)CCOc1ccc(-c2nc3cc(Cl)ccc3s2)cc1`, the growth was -75.4% (active).
Regarding `CCOc1ccc(-c2nc3ccc(-c4nc5ccc(N6CCN(C)CC6)cc5[nH]4)cc3[nH]2)cc1`, the growth is -85.1% (active).
In the case of `CNC(=O)N/N=C/c1ccc([N+](=O)[O-])o1` it was 102%.
In the case of `N#CSCc1ccc(CSC#N)c(Cl)c1` it was 50.7%.
